PINK1 expr mod – A Quantitative High throughput Screen to Identify Chemical Modulators of PINK1 Expression; PINK1 immunofluorescence, high-content cytometry, 24 h; actives 0.2% (n = 410,000); Potency, µM (doses to about 76.6 µM), for the others: top-dose activation (PINK1 increase), actives largely listed as activators; active = well fitted activation curve with a large enough effect; inconclusive = small, poorly fitted or top-dose-only effect; cell line not stated here; also: % of control where 0% means no effect; nearly all actives have a fitted effect of over 65% in size
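PINK1 protein, normally rapidly degraded, was detected by immunofluorescence after 24 hour compound treatment of a stable cell line. Titration data (5 concentrations) came from laser-scanning cytometry, with CCCP-treated wells as controls.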
Epigenetic reg – Quantitative High-Throughput Screen for Regulators of Epigenetic Control. murine LDR cells, GFP reporter derepression, 30 h. Potency, µM (highest dose often 53.9 µM), without a hit: at the top dose GFP activation, usual class: activators. actives 0.2% (n = 280,000); also: % of control where 0% means no effect; nearly all actives have a fitted effect of over 60% in size
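Reporter derepression read as number of fluorescent GFP-positive objects, 20-120 um in size, counted by laser-scanning cytometer. Mouse LDR line with an epigenetically silenced CMV-GFP locus; compound incubation 30 h, 37 C.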
ClpP mod – qHTS Assay for Activators of ClpP; Potency, µM (series often up to 57.5 µM), for inactives: top-dose activity change, negative = active; ATP-dependent Clp protease proteolytic subunit (Bacillus subtilis (strain 168)), P80244; purified B. subtilis ClpP, FRET peptide cleavage, 20 min; actives 1.9% (n = 340,000); active = well fitted falling curve with a large enough effect; inconclusive = small, poorly fitted or top-dose-only effect; inactive = no such curve, though single readings can be large or run the other way; also: the source files actives as falling curves though it sought activators and does not explain the sign; nearly all actives have a fitted effect of over 65% in size
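Purified B. subtilis ClpP, 10 microg/mL final in Tris/HCl pH8 with KCl, BSA, glycerol and Tween-20, cleaved an Abz/nitrotyrosine-quenched decapeptide. Fluorescence (ex 320, em 430) was read at 0 and 20 min at room temperature. Delta was normalized to 5.8 microM ADEP and DMSO/no-enzyme controls.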
VP16 counter – VP16 counterscreen qHTS for inhibitors of ROR gamma transcriptional activity | Drosophila S2 Gal4-VP16 UAS-luciferase, luminescence, 20 h | Potency, µM (top dose mostly 53.6 µM), inactives show at the top dose activity, negative = inhibition, actives largely listed as inhibitors | actives 3.5% (n = 310,000);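 also: Gal4-VP16 expression switched on by copper sulfate through the metallothionein promoter; % is scaled to controls: 0 for no effect and ±100 for the full control effect; nearly all actives have a fitted effect of over 50% in size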
RORgamma inh – qHTS for inhibitors of ROR gamma transcriptional activity; actives 5.4% (n = 310,000); Drosophila S2 Gal4-RORgamma UAS-luciferase reporter, 20 h; Potency, µM (highest dose often 53.6 µM), without a hit: top-dose activity change, negative = inhibition, hits mostly inhibitors; Nuclear receptor ROR-gamma (Mus musculus), P51450; also: % is scaled to controls: 0 for no effect and ±100 for the full control effect; nearly all actives have a fitted effect of over 60% in size
Target sequence (P51450 whole entry, looked up, the tested form may be a part): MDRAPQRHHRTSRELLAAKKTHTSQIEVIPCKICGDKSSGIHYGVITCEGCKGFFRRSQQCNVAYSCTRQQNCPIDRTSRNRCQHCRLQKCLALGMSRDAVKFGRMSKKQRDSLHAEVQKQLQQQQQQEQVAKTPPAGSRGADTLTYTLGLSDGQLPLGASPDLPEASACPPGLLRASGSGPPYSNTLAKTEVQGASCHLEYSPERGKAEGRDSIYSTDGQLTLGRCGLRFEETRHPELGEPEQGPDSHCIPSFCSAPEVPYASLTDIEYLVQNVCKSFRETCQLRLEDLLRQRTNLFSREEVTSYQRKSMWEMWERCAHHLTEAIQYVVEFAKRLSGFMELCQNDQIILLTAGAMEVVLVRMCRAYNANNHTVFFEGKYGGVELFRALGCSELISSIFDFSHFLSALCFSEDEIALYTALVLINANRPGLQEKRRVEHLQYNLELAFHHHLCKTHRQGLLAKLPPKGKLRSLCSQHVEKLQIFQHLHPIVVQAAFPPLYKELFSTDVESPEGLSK
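Luciferase reporter read in Schneider cells carrying Gal4-RORγ (mouse) and UAS-Photinus luciferase; cells given compound 1 h before 700 uM copper sulfate induction, then incubated 20 h at ambient temperature.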
Sfp inh – qHTS Assay for Inhibitors of Bacillus subtilis Sfp phosphopantetheinyl transferase (PPTase); Potency, µM, without a hit: largest response in the series, negative = inhibition, most hits filed as inhibitors; 4'-phosphopantetheinyl transferase ffp (Bacillus subtilis), Q9F4F7; actives 3.5% (n = 310,000); Biochemical Sfp PPTase activity, qHTS;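 also: the enzyme is Sfp with the accession as filed and its product quenches rhodamine fluorescence; 0% = enzyme reaction without inhibitor and -100% = no enzyme wells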
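Sfp 15 nM + cpd, 15 min RT; start w/ rhodamine-CoA 5 uM, BHQ-2-YbbR 12.5 uM (final); 50 mM Hepes pH 7.6, 10 mM MgCl2, 0.01% NP-40, 0.01% BSA; read 525/598 nm at 0 and 30 min.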
Active calls of the source: *; ? = inconclusive; . = not tested or not shown; [ ] = dose if it differs, or a comment. Rows were chosen to be rich in hits. Some 8.1% of all compounds tested hit in one or more screens of this group. Unless noted, calls follow the shape of the dose curve; as a rule, active = well fitted curve in the direction sought with a large enough effect; inconclusive = small, poorly fitted or top-dose-only effect, or another doubt; inactive = no such curve, though single readings can be large; an effect the other way counts as inactive or inconclusive. Potency is read from the fitted curve at half-maximal effect.

SMILES | PINK1 expr mod | Epigenetic reg | ClpP mod | VP16 counter | RORgamma inh | Sfp inh
CC(=O)Nc1ccc(NC(=O)CCCSc2nc3ccccc3s2)cc1 | -0.5% | 1.1% | -1.6% | 5.01µM* | 7.08µM* | 22.5%
CC(C)c1cc2c(cc1S(=O)(=O)O)[C@@]1(C)CCC[C@@](C)(C(=O)O)[C@@H]1CC2 | . | . | . | -5.9% | 0.7% | 15.6%
CCc1nc2cc(C(=O)N3CCC[C@H]3CO)cc(NC(=O)c3ccccc3OC)c2n1C | -0.7% | . | . | . | . | .
Cc1cccc(N(Cc2ccccc2)C(=O)CCl)c1 | -0.7% | 0.1% | . | -25.1% | 10µM* | 4.8%
CCOC(=O)Cn1nc(/C=C/c2ccccc2)ccc1=O | 0.5% | 3.8% | ? | 14.1µM* | -86.0% | 1.5%
C#CCCCO/N=C1/C[C@@H](O)[C@@H](O)[C@@H]2[C@H]3C(=O)N(c4ccc(F)cc4F)C(=O)[C@@H]3CC[C@H]12 | . | 0.8%[10.1 µM] | . | -4.2%[10 µM] | -0.8%[10 µM] | 7.3%
O=C(Cn1c(=O)n(Cc2ccc3c(c2)OCO3)c(=O)c2ccc(C(=O)NC3CCCCC3)cc21)Nc1ccccc1F | -0.7% | 17.3% | -29.9% | . | . | .
CCOc1ccc(C(=O)NCc2nc3cccnc3n2Cc2cccc(OC)c2)cc1 | -0.8% | 0.0% | -0.6% | . | . | .
COc1ccc(CC(=O)N2CCN(C(=O)Cc3ccc(OC)cc3)CC2)cc1 | -2.2% | -1.1% | -5.3% | -1.2% | 39.0% | 25.6%
Cc1cc(C)c2c(-n3cccc3)c(C(=O)NCCc3ccccc3)sc2n1 | 0.0% | 13.5% | -1.9% | . | . | .
O=C(Nc1ccccc1)c1ccc(S(=O)(=O)N2CCOCC2)cc1 | -0.5% | -2.0% | -0.1% | 14.0% | 36.7% | 16.7%
CCC(=Nc1ccccc1O)C1=C(O)CC(c2ccccc2)CC1=O (stereo not drawn) | 3.0% | 10.3% | 0.4% | -14.8% | ? | 79.4µM*
COC(=O)N/N=C(\C)c1cccc(C(F)(F)F)c1 | 5.6% | -4.1% | . | -3.5% | 11.1% | 24.5%
CC(=O)Nc1cccc(C(=O)O)n1 | -1.3% | 1.1%[10.1 µM] | . | -0.5%[10 µM] | -1.1% | ?
CCOC(=O)c1c(C)oc2ncnc(N3CCN(c4ccccc4F)CC3)c12 | 1.0% | 0.0% | -0.8% | . | . | .
CCOc1ccc(NC(=S)N(CCN2CCOCC2)Cc2ccc3c(c2)CCCN3CC)cc1 | 1.1% | -1.3% | -3.3% | ? | 6.31µM* | 0.1%
O=C(Nc1nc(-c2ccccc2)cs1)c1ccco1 | 1.7% | -1.0% | . | -2.5% | 25.9% | 15.7%
COc1ccc(C(=O)NCc2nc(-c3cccc(NC(=O)c4ccc(C)s4)c3)oc2C)cc1 | -0.7% | . | . | . | . | .
Cc1cccc(N2CCN(C(=O)CN3C(=O)COc4ccc(S(=O)(=O)N5CCCC5)cc43)CC2)c1C | -0.3% | 7.2% | -7.5% | . | . | .
COc1ccc(NC(=O)CCCn2c(=O)c3sccc3n(Cc3ccc(C)cc3C)c2=O)cc1 | 0.2% | -1.0% | 1.2% | -0.3% | 11.5% | 50.1µM*
CCc1sc(-c2cc3ccc(O)cc3oc2=O)nc1-c1ccc(C)cc1 | 0.7% | . | ? | . | . | .
CCN1CCN(CCOCCOc2ccccc2-c2ccccc2)CC1 | . | 3.1% | . | 9.7% | 2.2% | 50.1µM*
Cc1cc(C)c(S(=O)(=O)N2CCN(C(=O)N(C)C)CC2)c(C)c1 | -1.3% | -0.1% | . | -3.6% | 0.1% | 7.08µM*
CCN1CCN(c2ccc(N3CCN(C(=O)c4ccc(Br)o4)CC3)nn2)CC1 | -5.6% | . | -28.6% | . | . | .
Cc1ccc(CC(=O)Nc2nc3ccccc3[nH]2)cc1C | 2.5% | -1.2% | -1.5% | -27.2% | 3.16µM* | 5.1%
COc1cccc(C(Nc2ccccn2)c2oc(CO)cc(=O)c2O)c1 (stereo not drawn) | -0.3% | 1.0% | -0.7% | -9.6% | 5.5% | 4.47µM*
COc1ccc(-c2c(C#Cc3ccc(N(C)C)cc3)c3ccccc3n2C)cc1 | 17.8µM* | . | 58.7% | . | . | .

Source: PubChem (National Center for Advancing Translational Sciences (NCATS))
